Measurements as given in PubChem BioAssay AID1224921 (Broad Institute, 2016).
Out of some 1,400 compounds screened, about 350 (25%) were called active. Not shown: some 2% with an inconclusive outcome. No rule for the calls is given here. Only a sample is shown. Measured potencies and affinities stand elsewhere.

Experiment: C. difficile growth inhibition, confirmation, 4-point retest (AID 1224921);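 also: plate controls were DMSO wells for no effect and levofloxacin 16 µg/mL wells for full effect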
Conditions: Clostridioides difficile clinical isolate growth, OD600, 24 h, hits give low values; at 30 µM unless noted

Max activity, inactive:
CC(C)NC(=O)N[C@@H]1CC[C@H](CC(=O)NCCCN(C)C)O[C@@H]1CO -13.1%
C[C@@H]1CN([C@H](C)CO)S(=O)(=O)c2ccc(C#CC3CCCC3)cc2O[C@@H]1CN(C)Cc1cccnc1 27.7%
CCCC#Cc1ccc2c(c1)O[C@@H](CN(C)Cc1ccncc1)[C@@H](C)CN([C@@H](C)CO)S2(=O)=O -13.3% [at 8 µM]
CO[C@@H]1CN(C)C(=O)c2cc(NC(=O)c3cnccn3)ccc2OC[C@@H](C)N(CCC(F)(F)F)C[C@H]1C -9.07% [at 35 µM]
CCCNC(=O)Nc1ccc2c(c1)OC[C@H](C)N(Cc1ccccc1)C[C@@H](C)[C@@H](OC)CN(C)C2=O 27.8% [at 8 µM]
CNC[C@H]1Oc2ncc(-c3ccc(OC)cc3)cc2C(=O)N([C@H](C)CO)C[C@@H]1C 27.6%
CO[C@H]1CN(C)C(=O)c2cc(NC(=O)c3ccccc3)ccc2OC[C@H](C)N(C)C[C@H]1C -10.6% [at 1.95 µM]
CO[C@H]1CN(C)C(=O)c2ccc(NS(=O)(=O)c3ccccc3C)cc2OC[C@@H](C)N(S(C)(=O)=O)C[C@@H]1C 15%
C[C@@H]1CN([C@@H](C)CO)S(=O)(=O)c2ccc(C#CC3CCCC3)cc2O[C@@H]1CN(C)Cc1cccnc1 -18.2% [at 1.95 µM]
C[C@@H]1CCCCO[C@H](CN(C)Cc2ccccc2)[C@@H](C)CN([C@H](C)CO)C(=O)c2cc(NC(=O)Nc3ccc(C(F)(F)F)cc3)ccc2O1 19.2% [at 8 µM]
C[C@@H]1CCCCO[C@@H](CN(C)Cc2ccccc2)[C@H](C)CN([C@@H](C)CO)C(=O)c2cc(NC(=O)Nc3ccc(C(F)(F)F)cc3)ccc2O1 26.5% [at 1.95 µM]
CO[C@@H]1CN(C)C(=O)c2cc(NC(=O)NC3CCCCC3)ccc2OC[C@@H](C)N(CCc2ccccc2)C[C@@H]1C 17.7% [at 8 µM]
C[C@H](CO)N1C[C@H](C)[C@H](CN(C)Cc2ccc(-c3ccccc3)cc2)Oc2ncc(C#C[C@@H](C)O)cc2C1=O 17.2%
CO[C@@H]1CN(C)C(=O)c2ccc(NC(=O)c3ccc(Oc4ccccc4)cc3)cc2OC[C@@H](C)NC[C@H]1C -19.3% [at 2.1 µM]
CC(C)CC#Cc1ccc2c(c1)O[C@@H](CN(C)Cc1cccnc1)[C@@H](C)CN([C@H](C)CO)S2(=O)=O 41.2%
C[C@@H]1CCCCO[C@H](CN(C)Cc2ccccc2)[C@H](C)CN([C@@H](C)CO)C(=O)c2cc(NC(=O)Nc3ccc(C(F)(F)F)cc3)ccc2O1 26.5% [at 1.95 µM]
C[C@H](CO)N1C[C@H](C)[C@H](CN(C)Cc2ccccc2)OCCCC[C@H](C)Oc2ccc(NC(=O)Nc3ccc(F)cc3)cc2C1=O 37.9%
CC(C)C#Cc1ccc2c(c1)O[C@H](CN(C)Cc1ccncc1)[C@H](C)CN([C@H](C)CO)S2(=O)=O 8.71%
CCCNC(=O)Nc1ccc2c(c1)C(=O)N(C)C[C@H](OC)[C@@H](C)CN(Cc1ccccc1)[C@H](C)CO2 17.2%
COc1ccc(NC(=O)Nc2cccc3c2O[C@@H](CN(C)C(=O)NC2CCCCC2)[C@H](C)CN([C@H](C)CO)C3=O)cc1 7.41%
O=C(C[C@@H]1C[C@@H]2c3cc(NC(=O)CC4CC4)ccc3O[C@@H]2[C@H](CO)O1)NCCc1ccccc1 -14.8%
CCC(=O)Nc1ccc2c(c1)C(=O)N(C)[C@@H]1CC[C@H](CC(=O)NCc3ccc(OC)cc3)O[C@@H]1CO2 -3.51% [at 1.95 µM]
CC(C)NC(=O)N(C)C[C@H]1Oc2cc(C#Cc3ccc(F)cc3)ccc2S(=O)(=O)N([C@@H](C)CO)C[C@@H]1C 24.4%
C[C@@H]1CN([C@H](C)CO)C(=O)c2cccc(NS(C)(=O)=O)c2O[C@H]1CN(C)Cc1ccccc1 32.7%
CO[C@@H]1CN(C)C(=O)c2cc(NC(=O)c3ccccc3)ccc2OC[C@H](C)N(CC2CC2)C[C@@H]1C 19.6%
COc1cccc(C(=O)Nc2ccc3c(c2)OC[C@@H](C)N(C(=O)C2CCCC2)C[C@H](C)[C@H](OC)CN(C)C3=O)c1 7.82%
CCCC(=O)Nc1ccc2c(c1)C(=O)N(C)C[C@@H](OC)[C@@H](C)CN(Cc1ccccc1)[C@@H](C)CO2 9.16%
CCCNC(=O)N(C)C[C@@H]1Oc2cc(C#Cc3cccc(F)c3)ccc2S(=O)(=O)N([C@H](C)CO)C[C@H]1C 64.3%
O=C(Nc1cc(F)ccc1F)N[C@H]1CC[C@@H](CC(=O)N2CCc3ccccc3C2)O[C@@H]1CO 31.4%
CO[C@H]1CN(C)C(=O)c2cc(NS(=O)(=O)c3cccc(F)c3)ccc2OC[C@H](C)N(Cc2cc(F)ccc2F)C[C@@H]1C -7.26% [at 8 µM]
CCCN1C[C@@H](C)[C@H](OC)CN(C)C(=O)c2cc(NC(=O)CC)ccc2OC[C@@H]1C -10.1%
COc1ccc(NC(=O)Nc2ccc3c(c2)[C@H]2C[C@H](CC(=O)NCc4ccccc4F)O[C@@H](CO)[C@H]2O3)cc1 -14.5% [at 8 µM]
C[C@H]1CN([C@@H](C)CO)C(=O)c2cccc(NC(=O)NC3CCCCC3)c2O[C@H]1CN(C)C(=O)Nc1ccc(C(F)(F)F)cc1 17.7% [at 7.5 µM]
CO[C@@H]1CN(C)C(=O)c2ccc(NC(=O)C3CC3)cc2OC[C@H](C)N(Cc2cncnc2)C[C@@H]1C -6.19% [at 1.95 µM]
CO[C@H]1CN(C)C(=O)c2ccc(NC(=O)C3CC3)cc2OC[C@H](C)N(Cc2cncnc2)C[C@@H]1C -11.8%
CO[C@H]1CN(C)C(=O)c2ccc(NC(C)=O)cc2OC[C@@H](C)N(Cc2cc(F)ccc2F)C[C@H]1C -8.57% [at 1.95 µM]
